Screening data (PubChem BioAssay)
In the library only some 1.7% were active in any assay of this set; here they are far more common.
PrP 5UTR inh: suppresses PrP 5' UTR mRNA reporter expression; cell-based PrP 5' UTR mRNA reporter, plate reader; inhibition, % (concentration not given with the values); 340,000 compounds, 0.35% hits; in the data active = inhibition above about 52%; note: 0 = median of the neutral control wells
PrPC surface inh: inhibitors of human cell surface prion protein PrPC | 370,000 compounds, 0.43% hits | inhibition, % at 13.8 µM | TR-FRET read-out; in the data active = inhibition above about 24%; note: 0% = median of the test wells and 100% = reference compound wells
BJeLR lethal: kills HRASV12-expressing BJeLR cells; BJeLR (HRASV12) viability, CellTiter-Glo ATP luminescence, 48 h; inhibition, % (concentration not given with the values); 300,000 compounds, 0.17% hits; AID 1554; in the data active = inhibition above about 50%
Y pestis TopoI: blocks Yersinia pestis topoisomerase I activity. 360,000 compounds, 0.064% hits. activity, % at 10 µM. AID 504884. Y. pestis Topo-I cleavage product accumulation, plate reader; in the data active = activity above about 50%, passing the limit was not always enough
SSB-PriA inh: inhibitors of Klebsiella pneumoniae PriA binding to SSB C-terminal tail | AlphaScreen SSBct-PriA binding, biotinylated peptide | inhibition, % at 33 µM | 430,000 compounds, 0.6% hits | AID 1272365; in the data active = inhibition mostly above about 37%, no sharp cut-off; inactive = mostly below about 20%;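 note: plate controls were negative control peptide for no effect and reference peptide for full effect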
PfHsp40 rescue: restores yeast growth despite PfHsp40 toxicity | S. cerevisiae expressing PfHsp40, growth rescue, ATP luminescence | growth rescue, % at 12.5 µM | 340,000 compounds, 0.68% hits; in the data active = growth rescue above about 28%, passing the limit was not always enough;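 note: yeast W303a lacking pdr1 and pdr3 grown in galactose medium; growth measured after three days at 30 °C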
An asterisk follows results filed as active; . = not tested or not shown; + = active, no number; ! = not confirmed by another sample.

SMILES	PrP 5UTR inh	PrPC surface inh	BJeLR lethal	Y pestis TopoI	SSB-PriA inh	PfHsp40 rescue
COC(=O)[C@]12C[C@H](CC(=O)N3CCN(C(=O)c4ccco4)CC3)C(=O)N(CCC3=CCCCC3)C1=C[C@H](C(C)C)O[C@@H]2C1CC1	.	0	.	.	.	.
O=S(=O)(c1ccc2c(c1)C(=NO)c1cc(S(=O)(=O)N3CCCCC3)ccc1-2)N1CCCCC1	-3	2	95*	13	0	-1
CCCOc1cc(N)ccc1C(=O)OCCN(CC)CC	1	-4	.	-4	4	0
CCCCCc1cc(=O)oc2c(C(CCN(CC)CC)c3ccc(N(C)C)cc3)c(OC)cc(OC)c12 (stereo not given)	2	-17	-6	-6	67*	0
Cc1ccc2[nH]c3c(N4CCN(Cc5ccccc5)CC4)ncnc3c2c1	10	29*	7	1	22	-1
O=C(CS(=O)(=O)c1ccc(Cl)s1)Nc1cccc(C(F)(F)F)c1	.	.	.	.	-14	.
S=c1[nH]nc2ccc3ccccc3n12	.	-8	.	.	-3	.
O=C(CSc1ncnc2ccccc12)Nc1cccc(Cl)c1	.	.	.	.	-4	.
Cc1nnc(NC(=O)CSc2nnc(-c3ccccc3F)o2)s1	.	.	.	.	2	.
Cn1c(=O)c2c(SCC(=O)N3CCCC3)nc(-c3ccc(Br)cc3)nc2n(C)c1=O	.	.	.	.	-14	.
Nn1c(Cc2cccc3ccccc23)nnc1SCC(=O)NCC1CCCO1 (stereo not given)	0	0	-4	0	52*	0
CCn1c(C2CCN(S(=O)(=O)c3ccc(Cl)s3)CC2)nn(CCOC)c1=O	.	.	.	.	-8	.
O=C(C1CC1c1cccs1)N1CCNCC1 (stereo not given)	.	.	.	.	-24	.
O=C(CC1S/C(=N\N=C/c2ccco2)NC1=O)Nc1ccc(Br)cc1 (stereo not given)	.	.	.	.	-2	.
O=C(Nc1nnc(-c2cccs2)o1)C1CC(=O)N(c2ccc(F)cc2)C1 (stereo not given)	.	.	.	.	27*!	.
COc1cc(N)c2ncccc2c1	.	.	.	.	47*	.
CC1CCCN(C(=O)CCc2ccccc2)C1 (stereo not given)	-40	0	-3	4	-1	-1
O=[N+]([O-])c1ccccc1N1CCN(c2ccc([N+](=O)[O-])c3cccnc23)CC1	.	.	.	.	75*	.
O=S(=O)(c1ccc(NC(=S)NCc2cccnc2)cc1)N1CCCCC1	1	4	62*	0	-8	1
O=C(Oc1c(Cl)cc(Cl)c2cccnc12)c1cccs1	4	-6	1	19	-39	341*
Cc1ccc(CN2C(=O)/C(=C\c3ccc(C(=O)NCc4cccnc4)cc3)Oc3ccccc32)cc1	.	4	113*	.	.	.
CCS(=O)(=O)c1ccc(N=Nc2ccc(O)c3ncccc23)c(OC)c1	16	-9	21	-20	41	214*
O=C(NCC(Cc1cccc(F)c1)N1CCNC1=O)c1cccs1 (stereo not given)	.	.	.	.	-9	.
COc1cc(N=Nc2ccc(C)cc2S(N)(=O)=O)c(C)cc1N	-9	-20	.	-16	48*	0
O=C(Nc1nc(-c2ccccn2)cs1)c1ccc(Cl)cc1[N+](=O)[O-]	.	.	.	.	110*	.
SMILES	PrP 5UTR inh	PrPC surface inh	BJeLR lethal	Y pestis TopoI	SSB-PriA inh	PfHsp40 rescue
Cc1c(Cl)ccc2sc(N(CCCn3ccnc3)C(=O)c3ccco3)nc12	.	.	.	.	69*	.
O=C(COc1ccccc1)Nc1nnc(S(=O)(=O)N2CCCCC2)s1	-20	0	0	2	-15	1
O=C(Nc1ccccc1[N+](=O)[O-])c1cccn(OCc2cccc(Cl)c2)c1=O	.	.	.	.	15	.
O=c1[nH]c(CN2CCN(c3ccccc3O)CC2)nc2scc(-c3ccccc3Cl)c12	-4	7	4	17	13	29*
CCCCc1cc(=O)oc2c(CN(C)C)c(O)ccc12	12	-7	-7	6	-9	-1
O=[N+]([O-])c1cc(S(=O)(=O)C(F)(F)F)ccc1N1CCN(c2ccccc2)CC1	-19	-2	-7	5	47*	1
Cn1cccc1C=NNC(=O)c1cc2ccccc2cc1O	.	.	.	.	43*	.
Cc1cc(C)cc(NC(=O)CS(=O)(=O)c2cn(CC(=O)N3CCCC3)c3ccccc23)c1	.	.	.	.	50*	.
Cc1ccccc1-c1ccc(=O)n(CC(=O)N2CCOCC2)n1	.	.	.	.	8	.
O=C(NC(=S)Nc1ccc(CN2CCCCC2)cc1)c1ccco1	-33	3	5	5	-18	128*
CC(=O)Nc1ccc(CC(=O)N2CC(Oc3nccs3)C2)cc1	.	.	.	.	-12	.
Fc1ccc(C=NN2CCCCC2)c(F)c1	.	.	.	.	43*	.
O=P(c1ccccc1)(c1ccccc1)c1nc(-c2ccccc2)oc1N1CCOCC1	-2	-7	0	58*	11	1
COC(=O)c1cc(C)sc1NC(=O)C1C2C=CC(CC2)C1C(=O)O (stereo not given)	-10	23	1	4	-7	-1
Cc1ccc(O)c(NC(=O)C2CC(c3c(F)cccc3Cl)=NO2)c1 (stereo not given)	-48	-3	-18	4	-10	36*
CCOC(=O)N1CCN(C(=O)c2cc(C)no2)CC1	-23	-6	-1	-1	98*	23
Cc1cc(C)n(-c2ccc(N3CCOCC3)nn2)n1	-32	-8	5	0	3	36*
COc1ccc(S(=O)(=O)Nc2cnc(N(C)C)nc2N(C)C)c(OC)c1	.	.	.	.	-12	.
CCOc1ccc2nc(N(CCCn3ccnc3)C(=O)c3cccs3)sc2c1	.	.	.	.	40*	.
CCOC(=O)C(NCc1ccc2c(c1)OCO2)(NC(=O)c1ccccc1)C(F)(F)F (stereo not given)	-22	0	-7	4	-6	45*
Cc1ccc(SCCNC(=S)Nc2ccccc2)cc1	-8	14	1	2	-9	12
Cc1ccc2c(c1)OCC(=O)N2Cc1nc(-c2cccs2)no1	.	.	.	.	-16	.
O=S(=O)(c1ccc(Cl)cc1)c1nc(-c2ccco2)oc1N1CCOCC1	-1	5	0	-2	-2	-1
O=S(=O)(/C=C/c1ccccc1)N1CC(Oc2nccs2)C1	.	.	.	.	-13	.
CN(C)C(=O)N1CCC(C(=O)NC2CCCCCCC2)CC1	-22	-3	4	5	-15	33*
SMILES	PrP 5UTR inh	PrPC surface inh	BJeLR lethal	Y pestis TopoI	SSB-PriA inh	PfHsp40 rescue
CCC1(CC)NC(=O)N(CC(=O)Nc2cc(C)cc(C)c2)C1=O	.	.	.	.	-14	.
O=C(Nc1nc(-c2ccccn2)cs1)C(c1ccccc1)c1ccccc1	.	.	.	.	37	.
CCOc1cccc2sc(N(CCCn3ccnc3)C(=O)c3ccc(Cl)s3)nc12	.	.	.	.	50*	.
Fc1ccc(N2CCN(c3ccc(F)cc3)C2c2ccc(Br)cc2)cc1	.	.	.	.	-13	.
O=C(c1c[nH]c2ccccc12)N1CCC(CSCc2ccco2)CC1	.	.	.	.	35*	.
CC1CN(c2ccc([N+](=O)[O-])c3cccnc23)CC(C)N1 (stereo not given)	-13	-42	7	-13	38*	0
CCOc1cc(C(=O)Nc2ccccc2Cc2nc(C)no2)cc(OCC)c1OCC	.	.	.	.	-4	.
CCOC(=O)c1c(C)[nH]c(C(=O)NN=Cc2ccccc2Cl)c1C	.	.	.	.	2	.
Cc1ccc(NC(=O)CSC2=C(C#N)C(c3ccccc3C(F)(F)F)C3=C(CCCC3=O)N2)c(C)c1 (stereo not given)	.	.	.	.	-12	.
COc1ccc(/C=N\NC(=O)c2cccc(F)c2)cc1COc1ccccc1	28	11	54*	-3	.	4
CCC(Oc1ccccc1)C(=O)Nc1ncc([N+](=O)[O-])s1 (stereo not given)	-23	-7	-11	-2	-9	166*
O=C(NCc1ccccn1)C1CCC(=O)N1C1CCCCC1 (stereo not given)	-4	0	1	-5	104*	2
